± gives the standard deviation.
Tests used:
Details in all cases: modulator concentration 10 µM
[1] = system: RAW-Dual (murine macrophage reporter line); assay: NF-kB reporter (SEAP) activity fold change vs agonist alone; higher = enhanced NF-kB activity
How it was run: (§1)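 In 384-well plates holding 50 000 RAW-Dual murine macrophage reporter cells per well, compound at 10 μM final was pre-incubated for 1 hour at 37 °C, after which a PRR agonist was added overnight. Supernatant SEAP read with QUANTI-Blue at 620 nm absorbance reported NF-κB, and Lucia luciferase read with QUANTI-Luc luminescence reported IRF. Fold change values come from dividing each reporter signal by the mean of agonist-only control wells on the same plate, averaged over replicate plates with propagated errors.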

[2] = system: RAW-Dual (murine macrophage reporter line); assay: IRF reporter (Lucia luciferase) activity fold change vs agonist alone; higher = enhanced IRF activity
How it was run: as §1

[3] = system: RAW-Dual (murine macrophage reporter line); assay: viability score (confluency relative to resting cells, overnight) (fraction); higher = more viable, active = viable (0.7 or more)
How it was run: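 RAW-Dual macrophages in 384-well plates were treated overnight with compound at 10 μM final. IncuCyte imaging recorded confluency, and IncuCyte software built two confluency masks across every imaged well. The viability score expresses confluency relative to resting cells and was judged against a cutoff, which a compound met only if both masks exceeded 70% of resting cells.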

[4] = agonist: CpG ODN 1826 0.5 ug/mL

SMILES	NF-kB reporter [1, 4]	NF-kB reporter ([1]; agonist: LPS 0.1 ug/mL)	NF-kB reporter ([1]; agonist: MPLA […])	IRF reporter ([2]; agonist: 3'3'-cGAMP 10 ug/mL)	IRF reporter ([2]; agonist: LPS 0.1 ug/mL)	IRF reporter ([2]; agonist: MPLA […])	viability score [3]
CC(NC(=O)C(=O)NN=Cc1ccc(Cl)cc1Cl)c1ccccc1 (centres undefined)	0.967 ± 0.095	1.16 ± 0.077	0.953 ± 0.084	1.22 ± 0.051	1.39 ± 0.16	1.14 ± 0.11	0.991 (active)
C=CCc1ccccc1OCC(O)CNC(C)C.Cl (centres undefined)	1 ± 0.24	0.957 ± 0.14	1.06 ± 0.072	0.809 ± 0.029	1.16 ± 0.24	1.07 ± 0.14	0.978 (active)
COc1ccccc1-c1cc(-c2ccccc2)nc(SCC(=O)c2cc3ccccc3oc2=O)c1C#N	0.981 ± 0.058	1.02 ± 0.066	0.966 ± 0.061	0.879 ± 0.034	1.45 ± 0.16	1.07 ± 0.1	1 (active)
CCC(=O)N1CCCC1c1nc2ccccc2n1CCOc1ccc(Cl)cc1 (centres undefined)	0.717 ± 0.18	1.15 ± 0.063	1.2 ± 0.095	0.967 ± 0.097	0.992 ± 0.21	1.1 ± 0.1	0.996 (active)
O=C(NCc1cccc(Oc2ccccn2)c1)C1c2ccccc2Oc2ccccc21	0.52 ± 0.041	1.12 ± 0.088	0.883 ± 0.039	0.801 ± 0.077	1.01 ± 0.12	1.11 ± 0.27	0.992 (active)
Cc1nc(Nc2ncc(C(=O)Nc3c(C)cccc3Cl)s2)cc(N2CCN(CCO)CC2)n1.Cl	0.802 ± 0.035	1.01 ± 0.12	1.06 ± 0.067	0.976 ± 0.048	1.22 ± 0.28	1.34 ± 0.45	1 (active)
CCC(=O)NS(=O)(=O)c1ccc(-c2c(-c3ccccc3)noc2C)cc1	0.921 ± 0.14	1.2 ± 0.26	0.905 ± 0.05	0.971 ± 0.051	1.47 ± 0.31	1.25 ± 0.1	0.996 (active)
NC(=O)C1CCCN1c1ncccc1C(F)(F)F (centres undefined)	1.16 ± 0.068	1.09 ± 0.089	0.994 ± 0.028	1.01 ± 0.088	1.06 ± 0.063	1.01 ± 0.1	0.997 (active)
CC1=C(C(=O)OC2CCCCC2)C(c2ccc(N(C)C)cc2)C2=C(CC(C)(C)CC2=O)N1 (centres undefined)	0.767 ± 0.12	0.697 ± 0.08	1.16 ± 0.1	0.843 ± 0.083	0.943 ± 0.071	1.04 ± 0.22	1 (active)
COc1ccc(CNC2CCCc3ccccc32)cc1OC (centres undefined)	0.648 ± 0.24	1.1 ± 0.09	0.981 ± 0.11	0.713 ± 0.026	1.12 ± 0.14	1.5 ± 0.29	0.508 (inactive)
COc1ccc(S(=O)(=O)NCCn2nc(C(F)(F)F)cc2C2CC2)cc1	0.935 ± 0.077	1.09 ± 0.083	1.04 ± 0.029	0.996 ± 0.037	0.953 ± 0.096	0.834 ± 0.15	0.979 (active)
Nc1nonc1C(=O)NN=Cc1cc(Br)c(O)c(Br)c1	1.05 ± 0.085	1.01 ± 0.076	1.03 ± 0.054	0.938 ± 0.11	1.08 ± 0.12	1.05 ± 0.23	0.997 (active)
O=C(CC1CC1)N1CCN(c2cc(C(F)(F)F)ncn2)CC1	0.929 ± 0.04	0.963 ± 0.081	1.29 ± 0.13	1.04 ± 0.091	1.04 ± 0.18	1.01 ± 0.43	1.01 (active)
O=C(O)CCCCCN1C(=O)C(=Cc2cn(-c3ccccc3)nc2-c2cccs2)SC1=S	1.02 ± 0.063	1.12 ± 0.12	1.01 ± 0.059	1.03 ± 0.038	1.27 ± 0.082	1.06 ± 0.11	1 (active)
Oc1ccc(OCc2ccccc2)cc1	1.78 ± 0.25	1.51 ± 0.34	1.34 ± 0.095	0.665 ± 0.033	1.46 ± 0.27	1.42 ± 0.17	0.832 (active)
OCCOCCN1CCN(C(c2ccccc2)c2ccc(Cl)cc2)CC1 (centres undefined) [Prestw-133]	1.07 ± 0.083	0.934 ± 0.071	1.07 ± 0.11	0.763 ± 0.024	1 ± 0.14	1.01 ± 0.21	1.04 (active)
CC(C)C1=CC2=CCC3C(C)(C(=O)O)CCCC3(C)C2CC1 (centres undefined)	0.962 ± 0.076	0.863 ± 0.065	0.891 ± 0.085	0.93 ± 0.03	1.22 ± 0.2	1.35 ± 0.33	1.05 (active)
O=C(c1ccccc1)c1cc([N+](=O)[O-])ccc1N1CCOCC1	2.4 ± 0.19	1.15 ± 0.069	1.88 ± 0.13	0.297 ± 0.03	1.65 ± 0.12	1.48 ± 0.32	0.739 (active)
O=C(O)CCCNC(=O)c1ccccc1C(=O)O	0.896 ± 0.092	0.911 ± 0.067	0.952 ± 0.093	1.04 ± 0.043	1.3 ± 0.14	1.41 ± 0.21	1.03 (active)
Cc1ccc(CC(=O)N2CCNC(=O)C2(C)C)cc1C	1.08 ± 0.11	1.07 ± 0.1	0.989 ± 0.031	0.865 ± 0.042	0.941 ± 0.044	0.87 ± 0.085	0.999 (active)
Cc1ccc(N2C(=O)CC(Nc3ccc(N4CCOCC4)cc3)C2=O)cc1 (centres undefined)	1.04 ± 0.11	1.09 ± 0.09	0.823 ± 0.057	0.641 ± 0.016	1.2 ± 0.16	0.908 ± 0.11	1.01 (active)
CCOC(=O)[C@H](CCc1ccccc1)N[C@H]1CCc2ccccc2N(CC(=O)O)C1=O.Cl	1.07 ± 0.083	0.961 ± 0.17	0.987 ± 0.021	0.947 ± 0.054	0.935 ± 0.076	0.967 ± 0.14	0.999 (active)
O=C(NCCN1CCN(c2ccc(Cl)cc2)CC1)c1cnccn1	0.974 ± 0.076	0.967 ± 0.086	1 ± 0.03	0.982 ± 0.049	1.01 ± 0.055	0.919 ± 0.097	0.998 (active)
COc1cccc2c1C(=O)c1c(O)c3c(c(O)c1C2=O)C[C@@](O)(C(=O)CO)C[C@@H]3O[C@H]1C[C@H](N)[C@H](O)[C@H](C)O1 [Prestw-438]	0.123 ± 0.007	0.0747 ± 0.019	0.112 ± 0.0071	0.03 ± 0.0031	0.0425 ± 0.0034	0.0335 ± 0.0064	0.114 (inactive)
CC(=O)c1ccc(Nc2ncnc(Nc3ccc(C(C)=O)cc3)c2[N+](=O)[O-])cc1	1.04 ± 0.1	1.09 ± 0.076	0.939 ± 0.045	1.01 ± 0.091	1.06 ± 0.052	0.994 ± 0.076	0.991 (active)
COc1ccc(C2OCC3C(c4ccc(OC)c(OC)c4)OCC23)cc1OC (centres undefined)	1.18 ± 0.091	1.03 ± 0.094	1.08 ± 0.11	1.11 ± 0.088	1.07 ± 0.13	1.21 ± 0.23	1.01 (active)
CCC(C)(C)C(=O)Nc1ccc(C(C)=O)cc1	0.962 ± 0.076	1.03 ± 0.068	0.953 ± 0.045	0.909 ± 0.13	1.02 ± 0.14	1.11 ± 0.22	1 (active)

— the supplement of paper PMC10646978
